Compounds with a hit are over-represented: about 27% of the library has one in this group of screens.
CYP2C19 act – activators of human cytochrome P450 2C19; P33261; recombinant CYP2C19, luciferin-H EGE luminescence; stronger effect = higher value; 0 = fully inhibited enzyme, 1 = untreated enzyme; activation factor at 5 µM; 96,000 tested, under 10 active; AID 1025;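 active means activation factor of at least 2 at 5 µM in the primary screen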;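 further: 0 = wells with 2.5 mM tranylcypromine and 1 = vehicle-only wells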
Target sequence (P33261 whole entry, looked up): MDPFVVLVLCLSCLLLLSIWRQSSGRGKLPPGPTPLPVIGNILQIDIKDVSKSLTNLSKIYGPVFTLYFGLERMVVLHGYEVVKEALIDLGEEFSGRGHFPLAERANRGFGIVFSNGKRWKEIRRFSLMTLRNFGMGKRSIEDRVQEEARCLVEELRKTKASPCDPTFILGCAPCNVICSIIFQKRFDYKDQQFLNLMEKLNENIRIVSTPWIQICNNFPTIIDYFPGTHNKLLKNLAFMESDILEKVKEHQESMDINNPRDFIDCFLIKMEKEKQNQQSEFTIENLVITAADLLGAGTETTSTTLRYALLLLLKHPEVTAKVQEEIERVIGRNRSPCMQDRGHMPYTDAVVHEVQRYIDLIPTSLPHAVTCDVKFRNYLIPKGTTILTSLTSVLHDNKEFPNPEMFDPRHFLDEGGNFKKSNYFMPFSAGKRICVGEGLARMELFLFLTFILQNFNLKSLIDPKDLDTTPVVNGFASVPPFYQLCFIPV
CYP2C9 activ – activators of human CYP2C9 | 96,000 compounds, 1.4% hits | activation factor at 5 µM | recombinant CYP2C9, luciferin-H conversion, luminescence; stronger effect = higher value; factor 1 = untreated enzyme, 0 = blocked;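 active means activation factor of 2 or more for CYP2C9 at a 5 µM dose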;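 further: 0 = sulfaphenazole-blocked wells and 1 = vehicle-only wells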
CYP2C19 inh – blocks human cytochrome P450 2C19 | CYP2C19 Supersomes, luciferin-H EGE luminescence, 30 min | inhibition, % at 5 µM | 96,000 compounds, 21% hits | P33261;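 active means CYP2C19 inhibition above a set limit at 5 µM in the primary screen, cut at about 50% in these data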;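 further: plate controls were negative control wells for no effect and 2.5 mM tranylcypromine positive control for full effect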
CYP2C9 inhib – inhibitors of human CYP2C9; AID 777; CYP2C9 Supersomes, luciferin-H conversion, luminescence; 96,000 compounds, 20% hits; inhibition, % at 5 µM;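 active means blocking of liver enzyme CYP2C9 beyond about 50% at 5 µM, limit read from the data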
EphB4 antag – antagonists of human EphB4-ephrin-B2 interaction. P54760. EphB4 LBD / TNYL-RAW-Alexa532 peptide, fluorescence polarization. inhibition, % at 7 µM. 97,000 compounds, 0.15% hits. AID 720;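 active means inhibition above the screen-wide mean inhibition plus 3 SD, cut at about 15% in these data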;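 further: 0% = DMSO wells and 100% = excess unlabeled TNYL-RAW peptide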
* marks the source's active call; other numbers are inactive results; x = no result shown.

SMILES	CYP2C19 act	CYP2C9 activ	CYP2C19 inh	CYP2C9 inhib	EphB4 antag
O=C(NCCc1ccccc1)C1CCN(S(=O)(=O)N2CCCC2)CC1	1.1	1.2	-10	-25	x
O=C(NCc1cccnc1)c1c[nH]c2cc3c(cc2c1=O)OCCO3	1.1	1	-7	2	-4
CCOC(=O)C1=C(N)OC2=C(C(=O)CCC2)C1c1ccccc1OCC (stereo not given)	0.2	0.5	80*	49	1
CC(C)OC(=O)c1nnn(-c2nonc2N)c1CSc1ccccn1	0.3	0.4	74*	57*	-3
CCCc1oc2c(c(=O)c1CC)C(=O)CC(C)(C)C2	0.6	0.8	41	22	0
CN(c1ccc(F)cc1)S(=O)(=O)c1ccc2[nH]cc(C(=O)O)c(=O)c2c1	1	0.8	-1	22	x
Cc1ccc(-c2nnn(CC(=O)N(c3ccccc3)C(C(=O)NC3CCCC3)c3ccco3)n2)o1 (stereo not given)	0.8	1.1	19	-7	-4
O=C(Nc1ccon1)C1CCN(S(=O)(=O)c2cccs2)CC1	x	x	x	x	-6
O=C(NCc1ccc2c(c1)OCO2)c1cc(-c2ccccc2Cl)on1	0.9	1.5	12	-49	-4
COC(=O)c1cc(NC(=O)CN(c2ccc(OC)cc2)S(=O)(=O)c2ccc(F)cc2)ccc1Cl	x	x	x	x	4
CC/C(=N\NC(=O)CSCc1ccc(Cl)cc1)c1ccc2c(c1)OCCO2	0.2	0.4	78*	59*	-5
COC(=O)C1CCN(C(=O)COc2ccc(Cl)cc2)CC1	0.1	0.7	86*	31	-6
COc1ccccc1NC(=O)C(=O)NNC(=O)c1ccco1	1	1.1	-4	-11	0
O=C1CC(c2ccco2)Cc2nc(Nc3nc(-c4ccccc4)c4ccccc4n3)ncc21 (stereo not given)	0.4	0.3	59*	68*	-2
O=C(NC1CCCCCCC1)c1cnccn1	0.4	0.9	63*	6	5
Cc1cnc(NC(=O)CSc2nnc(-c3ccncc3)n2C2CCCCC2)s1	0.2	0.6	76*	44	3
CC1=CCC2C(=O)N(c3ccc4ccccc4n3)C(=O)C2C1 (stereo not given)	0.4	0.7	62*	31	-2
COc1cc2c(cc1OC)C(SC)=NC(C)(C)C2	x	x	x	x	4
Cc1cccc(NC(=O)Cn2c(=O)n(C)c3ccccc32)c1	x	x	x	x	-7
CN=C(Nc1ccc(Cl)cc1)c1cccc(C(F)(F)F)c1	0.3	0.8	74*	23	-6
O=C(c1ccco1)N1CCN(S(=O)(=O)c2ccc3c(c2)OCCO3)CC1	0	1.1	96*	-13	5
CCc1nnc(NC(=O)CSc2nnc(C)n2Cc2ccccc2)s1	x	x	x	x	6
COC(=O)c1ccc(C)c(NC(=O)C2COc3ccccc3O2)c1 (stereo not given)	0.2	0.2	78*	79*	-2
CCCC(c1nnnn1C1CCCCC1)N1CCN(c2ncccn2)CC1 (stereo not given)	0.6	0.2	36	81*	-9
CCOc1ccccc1Oc1coc2cc(O)ccc2c1=O	0.7	3.1*	30	-211	3
SMILES	CYP2C19 act	CYP2C9 activ	CYP2C19 inh	CYP2C9 inhib	EphB4 antag
COc1ccc(CC(=O)N2CCc3ccccc32)cc1	x	x	x	x	-1
CCOc1ccccc1N1CCN(S(=O)(=O)c2ccc(Cl)s2)CC1	0.5	0.5	45	46	-10
CCc1cccc(NC(=O)c2ccc(Br)o2)c1	0.3	0.8	70*	18	1
CC(=O)Nc1ccc(S(=O)(=O)N2CCCc3ccccc32)cc1	0.7	0.6	34	36	4
CC1CCN(S(=O)(=O)c2ccc3c(c2)C(=NO)c2cc(S(=O)(=O)N4CCC(C)CC4)ccc2-3)CC1	1	0.9	1	8	-3
CCOc1cc(/C=C2\C(=O)N(Cc3ccc(C)cc3)C(C)=C2C(=O)OC)ccc1O	0.6	0.2	40	83*	2
CCOC(=O)N1CCN(S(=O)(=O)c2cc(-c3nn4c(C)nnc4c4ccccc34)ccc2C)CC1	0.4	0.2	56*	80*	3
CC(=O)Nc1ccc(Oc2cc(C#N)c(C#N)cc2N2CCOCC2)cc1	0.6	0.5	42	53*	-3
O=C(NCc1ccco1)c1ccc(Cn2c(=O)c3ccccc3n(Cc3ccc(Cl)cc3)c2=O)cc1	0.2	0.1	76*	86*	-3
CCN(CC)C(=O)c1sc(NC(=O)c2ccoc2C)c(C(=O)OC)c1C	0.9	0.7	14	31	x
Cc1onc(-c2ccccc2)c1C(=O)Nc1nnc(-c2ccncc2)s1	0.4	0	61*	99*	4
CC1=C(C(=O)N2CCN(C(=O)c3ccco3)CC2)C2(CCC(C)CC2)OC1=O (stereo not given)	x	x	x	x	6
CCOC(=O)c1ccccc1NC(=O)CC1SC(=NC)N(C)C1=O (stereo not given)	0.8	1.1	17	-13	x
O=C(CSCc1ccc(Cl)cc1)Nc1nccs1	0.7	0.7	35	31	4
COc1ccc(CCn2c(-c3ccco3)nc3ccccc3c2=O)cc1OC	0	0.5	95*	48	5
Cc1nc(C)c(-c2csc(Nc3cccnc3)n2)s1	0.7	0.8	26	20	-7
Cc1nc2ccc3nc(NC(=O)c4ccc5c(c4)OCCO5)sc3c2s1	1	0.9	0	10	-7
Cc1nc([N+](=O)[O-])c(Br)n1CC(=O)c1ccc(Cl)cc1	0.7	0.3	27	66*	-3
COc1ccccc1OCCSc1nnnn1-c1ccc(C)cc1	0	0.8	99*	23	x
COc1ccccc1OCCCCNCCO	1.1	1.1	-7	-8	-7
Cc1ccc2nc3c(c(N)c2c1)CCN3c1ccccc1	0.3	0.7	69*	33	9
Cn1c(SCC(=O)Nc2nccs2)nnc1C12CC3CC(CC(C3)C1)C2	0.8	1	16	1	-6
COc1ccccc1OC(=O)C1CC(=O)N(c2ccc(Cl)cc2)C1 (stereo not given)	0.6	0.7	44	35	-3
CCOC(=O)N1CCC(Nc2nc3ccccc3n3nnnc23)CC1	0.7	0.5	29	51*	x
CCOc1cc2[nH]c(=O)n(Cc3ccccc3)c(=O)c2cc1OCC	0.9	1	11	1	-9
c1ccc(OCCOCCN2CCOCC2)cc1	1.1	1.1	-6	-10	-3
COc1ccccc1N(CC(=O)Nc1cc(C)on1)S(=O)(=O)c1ccc(Cl)cc1	0.1	0	91*	98*	12
